Measurements published in the supplement of paper PMC6555819.

test system: VDR:RXRa (NR concentration 270 nM, RXRa partner concentration 90 nM); test: PBM binding z-score (relative to random genomic background probes); higher = stronger binding; sequences stand for … in GC…GCGATTGACAGCGTAGAATGAAGG
Procedure: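 Protein-binding microarray (Agilent 4x180K custom design, double-stranded 60-nt probes: 5' GC cap, 34-nt variable region, 24-nt constant primer region; full probe sequence given). Purified or IVT nuclear receptor:RXRα heterodimers (3:1 NR:RXRα, mostly 270:90 nM) or homodimers were incubated for 1 h in PBS with 2% milk and no ligand, then detected with Alexa488 antibodies. Fluorescence from o1-orientation probes (~5 replicates averaged) was converted to z-scores against 500 random hg19 background probes. Variable regions are seed direct-repeat (DR0–DR5) sites, all their single-nucleotide variants and half-site ablations.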

Sequence | PBM binding z-score
CGTAGCAGGCCAGGGTCACTCAAGCATTTCGCTT | 2.59
TGTCAAAGTTCAAAGGTAACGAAAGTATCCACAC | 5.07
ACTTACGGGTCAAAGAGGTTATAGCACGCGTATA | 7.09
TCATATAGGTAAAAGTGAAAGTCGAACGATATGA | 0.265
GCTAGCAGGCCATTTGTGTCACTCAATGACGGGC | -0.481
CGAACTAGGTCACCGGAAGGTCAAAGTCCGCATG | 5.8
TCTGCTAGGTCCGTTGGTCAGCTAACGAGCTGCC | -0.499
GCATATAGGTAATACAAGGTGAAAGCCCGATTGT | 0.178
CGTCAAAGTTCAACTAAGGTGACGTAAAGCACGC | 4.87
ACTTACGGGTCAACGAGGTTCTAGCACGCGTATA | 6.52
CCTGCTACGTCAATGGTCAGCTAAAGCAGCTCGC | -0.379
ACTTACGAGTCAACGAGGTTATAGCACGCGTATA | 4.89
TGTCAAAGTTCAAAGGTAACTTAAGTATCCACAC | 5.09
ATATGTAGGTTACATCCGTGTCATTCAGGCTATG | 1.4
CAAACTAGGTCACCGGAATGTCAAAGTCCGCATG | 3.06
CCTCGGAGGACAGAAGGTCAGAGGTGTCCGCTTT | 1.24
GCTAGCAGGCCATTTGGGTCACCCAATGACGGGC | 1.07
CCTGCTAGGTCAATGGTCAGGTAAAGCAGCTCGC | 0.722
CGAGACAGGTGAAAGGTAACTCAGTCTGGTACGC | 0.633
ATCTCTAGGTAAAGTTCGGTGAAAGATCGATAGA | 0.603

Sequence | PBM binding z-score
TCTATTAGTTGAAGGGCATCCGACGAGTCCGTTT | 1.08
TCTAGCGGGCCAGAGGGTCACTCAAGAGGTACGG | 1.29
GCTGCCAGGTCAACTGATGGTCAGCTAAAGCTCG | 2.62
TTACCAAGGTAAGCTGAGGTCGTTGATCCAACTC | 2.84
GTACCAACGTGAATAGGTCGTTGATGAGTAGGCG | -0.204
ACTTACGGGTCAACGAGGTTATAGCTCGCGTATA | 7.8
CGTCCAAGGTAAAAGGTCAGTGAAGAGATGACGG | 2.93
CCTTACGGGTCAATGACAGGTTATAGCATTTGGA | 3.29
GCTAGCAAGCCATTTGGGTCACTCAATGACGGGC | -0.0244
GCGACTGGGGCATCAGCTGGTTACCATAACTTAA | -0.49
CGAACTAGGTCATTGACAGGACCGTGAATAGTAA | 1.51
CAAACTAGGACAAGAGGTCAAAGTCCGCTTCCCG | 5
TGAGACAGGTGAAGGTAACTCAGGTACGCAGTCG | -0.109
TCTTGTAGGTCAGCAGGTTAAGAAAGCTGGCCAA | 3.54
CAAACTAGGTCATAGGTCAAAGTCGAGCCAACCA | 4.9
AGTCAAATTTCAGGACGAGGTAACGTAAAGCACG | -0.0744
CCTAGCAGGCCAATCTGGGTCACTGAAGGCTTGA | 0.552
CCTGCTAGGTCATGGTCGGCTAATCTACAGTATG | 1.57
GAAACGAGGGCAAAGTTGATAGCATCTGTCGACG | 1.69
AGAGACAGGTGATGAAGGTAACTCAGGCTATCAT | 0.424
